Active and inactive are the calls of the source. Rule for the calls: active = hit-call score of the fitted dose curve at least 0.9, where 1 is the maximum; inactive = score below 0.9.

Common to all, as to details: mRNA level, 48 h; actives raise or lower the signal
Read-out in assay [1]: Ezrin (EZR), EZR (gene 7430)
As to the kind of experiment: LTEA_HepaRG_EZR: Life Technologies and Expression Analysis (LTEA) Assay for Ezrin (EZR) using HepaRG (AID 2283491). The essentials:
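EZR transcript levels came from Fluidigm qRT-PCR and were normalized to three housekeeping genes after 48 h chemical exposure of HepaRG cells. Dosing used an 8-point half-log series with a 100 uM top concentration in 0.5% DMSO, tested in duplicate; both directions were fitted versus vehicle.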

Read-out in assay [2]: Cytochrome P450 3A7 (Homo sapiens) (UniProt P24462)
The assay is described as follows: LTEA_HepaRG_CYP3A7: Life Technologies and Expression Analysis (LTEA) Assay for CYP3A7 using HepaRG (AID 2283492). The essentials: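 CYP3A7 transcript measured by qRT-PCR (ACTB, GAPDH, POLR2A normalization) after 48 h chemical exposure of HepaRG cells in duplicate. Eight half-log concentrations, maximum 100 uM, 0.5% DMSO vehicle; bidirectional curve fitting against DMSO baseline.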

Read-out in assay [3]: CYP3A5 (gene 1577)
The assay is described as follows: LTEA_HepaRG_CYP3A5: Life Technologies and Expression Analysis (LTEA) Assay for CYP3A5 using HepaRG (AID 2283493). In outline: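 Differentiated HepaRG cells in serum-free induction medium were dosed 48 h with test chemicals (8-point half-log series, top 100 uM, 0.5% DMSO, duplicate). CYP3A5 mRNA measured by qRT-PCR, normalized to ACTB, GAPDH, POLR2A; bidirectional fit versus DMSO.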

Read-out in assay [4]: Fatty Acid-Binding Protein 1 (FABP1), FABP1 (gene 2168)
The assay is described as follows: LTEA_HepaRG_FABP1: Life Technologies and Expression Analysis (LTEA) Assay for Fatty Acid-Binding Protein 1 (FABP1) using HepaRG (AID 2283494). In outline:
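Differentiated human HepaRG cells were exposed in duplicate for 48 h in serum-free induction medium to 8-point half-log concentration series topping at 100 uM in 0.5% DMSO. FABP1 mRNA measured by TaqMan qRT-PCR, normalized to ACTB/GAPDH/POLR2A; bidirectional fit versus DMSO.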

Read-out in assay [5]: Cytochrome P450 4A22 (Homo sapiens) (UniProt Q5TCH4)
The assay is described as follows: LTEA_HepaRG_CYP4A22: Life Technologies and Expression Analysis (LTEA) Assay for Cytochrome P450 4A22 (CYP4A22) using HepaRG (AID 2283495). The essentials: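 Gene expression measured by qRT-PCR against three housekeeping genes (ACTB, GAPDH, POLR2A), with gain or loss fitted relative to 0.5% DMSO vehicle. HepaRG cultures received 48 h chemical treatment, top concentration 100 uM, half-log steps, duplicate wells.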

Read-out in assay [6]: Cytochrome P450 7A1 (Homo sapiens) (UniProt P22680)
As to the kind of experiment: LTEA_HepaRG_CYP7A1: Life Technologies and Expression Analysis (LTEA) Assay for Cytochrome P450 7A1 (CYP7A1) using HepaRG (AID 2283496). In outline:
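Gene expression endpoint in human HepaRG liver cells treated for 48 h with test chemicals (up to 100 uM, 0.5% DMSO). Values come from bidirectional concentration-response fitting versus DMSO.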

Read-out in assay [7]: Glutathione S-Transferase (GSTA2), GSTA2 (gene 2939)
The assay is described as follows: LTEA_HepaRG_GSTA2: Life Technologies and Expression Analysis (LTEA) Assay for Glutathione S-Transferase (GSTA2) using HepaRG (AID 2283497). In outline: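 Human HepaRG cells, plated 48 h, then exposed in serum-free induction medium for 48 h to eight half-log concentrations up to 100 uM in 0.5% DMSO, duplicate. GSTA2 mRNA by qRT-PCR, normalized to ACTB/GAPDH/POLR2A; bidirectional fit versus DMSO.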

Read-out in assay [8]: Glutamate-cysteine ligase catalytic (GCLC), GCLC (gene 2729)
As to the kind of experiment: LTEA_HepaRG_GCLC: Life Technologies and Expression Analysis (LTEA) Assay for Glutamate-cysteine ligase catalytic (GCLC) using HepaRG (AID 2283498). The essentials:
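Differentiated human HepaRG cells, plated 48 h then switched to serum-free induction medium, were exposed in duplicate for 48 h to 8 half-log concentrations topping at 100 uM in 0.5% DMSO. GCLC mRNA was quantified by qRT-PCR against ACTB, GAPDH and POLR2A.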

Read-out in assay [9]: growth arrest and DNA damage 45 (GADD45G), GADD45G (gene 10912)
The assay is described as follows: LTEA_HepaRG_GADD45G: Life Technologies and Expression Analysis (LTEA) Assay for growth arrest and DNA damage 45 (GADD45G) using HepaRG (AID 2283499). In outline: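 GADD45G transcript level by qRT-PCR (housekeeping-normalized: ACTB, GAPDH, POLR2A) after 48 h chemical treatment of a single HepaRG lot in serum-free induction medium; eight-point half-log series up to 100 uM in 0.5% DMSO, duplicates, up- or down-regulation scored.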

Read-out in assay [10]: Glutamate-cysteine ligase regulatory (GCLM), GCLM (gene 2730)
The assay is described as follows: LTEA_HepaRG_GCLM: Life Technologies and Expression Analysis (LTEA) Assay for Glutamate-cysteine ligase regulatory (GCLM) using HepaRG (AID 2283500). The essentials: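 Differentiated human HepaRG cells exposed 48 h in serum-free induction medium to 8-point half-log concentrations (top 100 uM, 0.5% DMSO), in duplicate. GCLM mRNA quantified by qRT-PCR, normalized to ACTB, GAPDH, POLR2A; bidirectional fitting versus DMSO.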

Read-out in assay [11]: Glutathione S-transferase M3 (GSTM3), GSTM3 (gene 2947)
As to the kind of experiment: LTEA_HepaRG_GSTM3: Life Technologies and Expression Analysis (LTEA) Assay for Glutathione S-transferase M3 (GSTM3) using HepaRG (AID 2283501). In outline:
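GSTM3 transcript levels came from Fluidigm TaqMan qRT-PCR normalized to three housekeeping genes, fitted in both directions against DMSO. HepaRG cultures received chemicals for 48 h in serum-free induction medium (0.5% DMSO), 8 half-log concentrations up to 100 uM, duplicate.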

Read-out in assay [12]: Hypoxia-inducible factor 1-alpha (Homo sapiens) (UniProt Q16665)
As to the kind of experiment: LTEA_HepaRG_HIF1A: Life Technologies and Expression Analysis (LTEA) Assay for Hypoxia-inducible factor 1 (HIF1A) Trancription factor using HepaRG (AID 2283503). In outline: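 HepaRG, 48 h exposure, 8-pt half-log series from 100 uM, 0.5% DMSO vehicle, duplicates. Readout: HIF1A transcript by qRT-PCR (Fluidigm array), housekeeping-normalised. Bidirectional curve fit vs DMSO baseline.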

Read-out in assay [13]: 3-Hydroxy-3-Methylglutaryl-CoA Synthase 2 (HMGCS2), HMGCS2 (gene 3158)
The assay is described as follows: LTEA_HepaRG_HMGCS2: Life Technologies and Expression Analysis (LTEA) Assay for 3-Hydroxy-3-Methylglutaryl-CoA Synthase 2 (HMGCS2) using HepaRG (AID 2283504). In outline:
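Readout is HMGCS2 transcript by qRT-PCR, housekeeping-normalised (ACTB/GAPDH/POLR2A) and fitted bidirectionally against 0.5% DMSO. Differentiated HepaRG cells received chemicals 48 h, duplicate wells, eight half-log concentrations topping at 100 uM.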

Read-out in assay [14]: HGF (gene 3082)
The assay is described as follows: LTEA_HepaRG_HGF: Life Technologies and Expression Analysis (LTEA) Assay for Hepatocyte Growth Facto (HGF) using HepaRG (AID 2283505). The essentials: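 HGF transcript was quantified by TaqMan qRT-PCR against three housekeeping genes after 48 h treatment of HepaRG cells. Exposure ran in duplicate over eight half-log steps topping at 100 uM in 0.5% DMSO vehicle.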

Read-out in assay [15]: Insulin Like Growth Factor 1 (IGF1), IGF1 (gene 3479)
As to the kind of experiment: LTEA_HepaRG_IGF1: Life Technologies and Expression Analysis (LTEA) Assay for Insulin Like Growth Factor 1 (IGF1) using HepaRG (AID 2283506). The essentials:
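Differentiated human HepaRG cells were dosed for 48 h in serum-free induction medium with 0.5% DMSO, eight half-log concentrations up to 100 uM, in duplicate. IGF1 mRNA was quantified by qRT-PCR normalized to ACTB, GAPDH, POLR2A; bidirectional fitting versus DMSO.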

Read-out in assay [16]: Intercellular Adhesion Molecule 1 (ICAM1), ICAM1 (gene 3383)
As to the kind of experiment: LTEA_HepaRG_ICAM1: Life Technologies and Expression Analysis (LTEA) Assay for Intercellular Adhesion Molecule 1 (ICAM1) using HepaRG (AID 2283507). In outline:
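ICAM1 transcript levels measured by qRT-PCR, normalized to three housekeeping genes (ACTB, GAPDH, POLR2A), after 48 h chemical exposure of HepaRG cells. Duplicate eight-point half-log series from 100 uM in 0.5% DMSO; gain or loss fitted against vehicle.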

Read-out in assay [17]: Insulin-like growth factor-binding protein 1 (IGFBP1), IGFBP1 (gene 3484)
As to the kind of experiment: LTEA_HepaRG_IGFBP1: Life Technologies and Expression Analysis (LTEA) Assay for Insulin-like growth factor-binding protein 1 (IGFBP1) using HepaRG (AID 2283508). The essentials:
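Read-out is qRT-PCR transcript level normalized to three housekeeping genes, fitted in both directions against 0.5% DMSO. Differentiated HepaRG cells received eight half-log concentrations (top 100 uM) in duplicate for 48 h in serum-free induction medium.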

Read-out in assay [18]: Early growth response protein 1 (EGR1) transcription factor, EGR1 (gene 1958)
As to the kind of experiment: LTEA_HepaRG_EGR1: Life Technologies and Expression Analysis (LTEA) Assay for Early growth response protein 1 (EGR1) transcription factor using HepaRG (AID 2283490). In outline:
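Differentiated human HepaRG cells in serum-free induction medium were exposed in duplicate for 48 h to eight concentrations (top 100 uM, half-log steps) in 0.5% DMSO. EGR1 mRNA was quantified by qRT-PCR, normalized to ACTB, GAPDH and POLR2A, and fitted bidirectionally versus DMSO.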

Read-out in assay [19]: Heat shock 70 kDa protein 1 (HSPA1A), gene 3303
The assay is described as follows: LTEA_HepaRG_HSPA1A: Life Technologies and Expression Analysis (LTEA) Assay for Heat shock 70 kDa protein 1 (HSPA1A) using HepaRG (AID 2283502). The essentials: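 Differentiated human HepaRG cells in serum-free induction medium were exposed in duplicate for 48 h to eight concentrations (top 100 uM, half-log steps, 0.5% DMSO). HSPA1A mRNA was quantified by qRT-PCR, normalized to ACTB, GAPDH and POLR2A, and fitted bidirectionally against DMSO.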

Sequence of Hypoxia-inducible factor 1-alpha (Homo sapiens) (Q16665 whole entry, looked up): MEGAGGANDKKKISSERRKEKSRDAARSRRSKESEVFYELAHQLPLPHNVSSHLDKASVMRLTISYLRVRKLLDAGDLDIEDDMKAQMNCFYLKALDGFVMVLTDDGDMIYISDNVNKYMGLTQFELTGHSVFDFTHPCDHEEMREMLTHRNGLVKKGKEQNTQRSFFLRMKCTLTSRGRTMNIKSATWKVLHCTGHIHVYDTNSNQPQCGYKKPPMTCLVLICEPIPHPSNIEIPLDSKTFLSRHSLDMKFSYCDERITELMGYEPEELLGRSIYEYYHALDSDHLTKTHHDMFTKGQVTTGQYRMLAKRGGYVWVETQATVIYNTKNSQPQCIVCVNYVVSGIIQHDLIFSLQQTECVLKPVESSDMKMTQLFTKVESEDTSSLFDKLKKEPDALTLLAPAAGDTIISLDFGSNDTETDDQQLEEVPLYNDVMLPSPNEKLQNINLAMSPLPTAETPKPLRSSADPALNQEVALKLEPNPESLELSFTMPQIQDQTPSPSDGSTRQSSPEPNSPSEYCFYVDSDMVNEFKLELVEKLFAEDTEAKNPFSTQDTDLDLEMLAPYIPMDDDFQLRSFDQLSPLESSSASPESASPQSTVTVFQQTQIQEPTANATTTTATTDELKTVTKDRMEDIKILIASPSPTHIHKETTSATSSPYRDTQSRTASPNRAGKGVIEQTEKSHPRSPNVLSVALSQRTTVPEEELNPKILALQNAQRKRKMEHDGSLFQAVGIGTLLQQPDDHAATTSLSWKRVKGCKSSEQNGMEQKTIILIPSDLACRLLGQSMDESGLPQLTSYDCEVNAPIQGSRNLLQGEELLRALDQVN
Sequence of Cytochrome P450 3A7 (Homo sapiens) (P24462 whole entry, looked up): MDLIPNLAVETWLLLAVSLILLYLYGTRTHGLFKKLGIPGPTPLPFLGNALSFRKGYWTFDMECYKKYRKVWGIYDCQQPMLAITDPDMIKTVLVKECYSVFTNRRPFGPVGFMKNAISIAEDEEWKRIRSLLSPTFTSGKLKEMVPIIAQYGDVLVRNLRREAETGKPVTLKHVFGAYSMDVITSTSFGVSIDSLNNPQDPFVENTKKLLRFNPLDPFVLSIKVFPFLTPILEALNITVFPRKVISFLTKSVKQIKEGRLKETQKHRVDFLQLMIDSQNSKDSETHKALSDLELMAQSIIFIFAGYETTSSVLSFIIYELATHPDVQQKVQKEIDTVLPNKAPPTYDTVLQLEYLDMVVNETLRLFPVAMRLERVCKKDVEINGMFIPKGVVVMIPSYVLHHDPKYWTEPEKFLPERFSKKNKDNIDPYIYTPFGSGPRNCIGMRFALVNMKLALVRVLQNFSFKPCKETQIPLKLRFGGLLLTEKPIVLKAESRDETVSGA

`O=C(O)Cc1ccccc1Nc1c(Cl)cccc1Cl`: the molecule was called inactive in [1], in [2], in assay [3], in assay [4], in [7] and in [8]. Also, the result in [9], in [10], in assay [11], in assay [12], in [13] and in assay [14] was inactive. Further, the outcome in assay [16] and in assay [17] was inactive. Besides, the figures for the AC50 in [5], in assay [6] and in [15] were 9.92 µM (active), 1.24 µM (active) and 16.5 µM (active), respectively.
As for `CN[C@H]1CC[C@@H](c2ccc(Cl)c(Cl)c2)c2ccc(S(N)(=O)=O)cc21`, the AC50 in assay [18] is 83 µM (active); in [4] it was 50 µM (active); in assay [5] it was 15.8 µM (active); in [6] it was 12.2 µM (active); in [19], 72.1 µM (active); in assay [13] it was 50 µM (active). For the same molecule, the AC50 in assay [15] was 87.7 µM (active); in assay [16], 74.8 µM (active); in assay [17] it was 57.7 µM (active). Further, the outcome in [1], in assay [2], in assay [3], in assay [7], in assay [8] and in assay [10] was inactive. For the same molecule, the outcome in [11], in [12] and in assay [14] was inactive.
For `Cc1cccc(Nc2cc(Cl)nc(SCC(=O)O)n2)c1C`, the call in assay [1], in assay [3], in assay [7], in assay [8], in assay [10] and in [11] was inactive. The outcome in [19], in assay [15], in assay [16] and in [17] was inactive. Also, the AC50 in [4] was 16.7 µM (active); in assay [5], 16.7 µM (active); in [6] it was 19.5 µM (active); in assay [13], 6.99 µM (active).

For the origin of these results see PubChem BioAssay (EPA / NIEHS).
